Measured values: ChEMBL document CHEMBL3988442, “University of Dundee, Small-Polar-MMV Screening Library” (2021)
About 1,200 (3.2%) of roughly 38,000 compounds showed an effect of 50% or more. The median lay at about -58%. The full list was thinned out, with strong results kept by preference.

Each molecule was assayed on Plasmodium falciparum (assay: Calibr Malaria Delayed Death Assay SOP). Conditions: concentration 4.99e-06 (unit not given; other assays of the set use mol/L).
Format: functional, organism-based
Design: scale not given: in the data most compounds retested in dose-response had high values

| Structure (SMILES) | Percent Effect [%] |
| --- | --- |
| COc1cccc([C@@H]2CCN(Cc3cccc(C)n3)C[C@H]2O)c1 | -31.33 |
| C[C@]1(O)CN(Cc2ncccc2F)CC[C@@H]1Oc1cccc(F)c1 | -43.28 |
| COCCN1CCCCC12CC(=O)N(c1ccccc1OC)C2.O=C(O)C(F)(F)F (configuration not stated) | -87.11 |
| Cc1ccc(C(=O)N2CC[C@]3(C[C@@H](OCc4ccccn4)CO3)C2)nc1.O=C(O)C(F)(F)F.O=C(O)C(F)(F)F | -9.931 |
| O=C(O)C(F)(F)F.O=C(c1ccccc1F)N1CCC2(CC1)CC(N1CCCC1)CO2 (configuration not stated) | -57.39 |
| COc1ccc(-c2cc(N)ccn2)c(OC)c1OC | -13 |
| Cc1nc(C)c(C)c(N2CCC3(CCN(C)C3)C2)n1 (configuration not stated) | 18.67 |
| c1c(CN2CCOCC2)nc2n1CCN(C1CCOCC1)C2 | -53.44 |
| c1csc(CN2CCCN(c3ccc(Cn4ccnc4)cn3)CC2)c1 | -41.75 |
| O=C1CC(c2ccc(C(=O)O)cc2)c2c(sc3c2CCCC3)N1 (configuration not stated) | -5.696 |
| NC(=O)c1ccc(CN2CCC(N3CCCCC3)CC2)cc1 | -16.53 |
| N#Cc1ccc(N2CCC3(CCC(=O)N3Cc3ccncc3)CC2)nc1.O=C(O)C(F)(F)F.O=C(O)C(F)(F)F | -114.1 |
| Fc1ccccc1CN1CCCN(c2ncnc3[nH]ccc23)CC1 | -95.46 |
| Cc1ccc(Cn2c(=O)[nH]c3csnc3c2=O)cc1 | -6.005 |
| CS(=O)(=O)CCCNC1(c2ccc(Br)cc2)CCC1 | 77.64 |
| Cn1nccc1C(=O)N1CCCC2(CCN(c3ccsc3)C2=O)C1 (configuration not stated) | -40.86 |
| CC1(C)CN(CCC(=O)NCc2cccc(Cl)c2)CC[C@]1(C)O | 51.99 |
| O=C(Nc1ccccn1)NC1CCN(c2ccccc2OC(F)F)C1 (configuration not stated) | 9.794 |
| O=C(O)C(F)(F)F.O=C(O)C(F)(F)F.c1cncc(OC[C@@H]2CCC[C@@]23CN(Cc2nccs2)CCO3)c1 | -94.41 |
| O=C(c1cc2c(F)cccc2[nH]1)N1CCC(Nc2cccnn2)CC1 | -107.1 |
| Cc1cccc(C(C)(C)CNC(=O)CN(C)S(=O)(=O)c2cccnc2)c1 | -59.91 |
| Cc1ccc(NCCCc2c(C)noc2C)nn1 | -93.73 |
| Cc1nn(Cn2ccc(C(=O)N3CCCC(C)C3)n2)c(C)c1Cl (configuration not stated) | -15.8 |

| Structure (SMILES) | Percent Effect [%] |
| --- | --- |
| Cc1cn2c(n1)C(CNCC1=Cc3cc(Cl)ccc3OC1)CCC2 (configuration not stated) | 87.8 |
| O=C(c1ccc2[nH]c(=O)[nH]c2c1)N1CCC(Nc2cccnn2)CC1 | -46.87 |
| CCN(C)Cc1cccc(CNC(=O)NCCc2ccccn2)c1 | -13.41 |
| CN(CC1COCCO1)c1ncnc2cc(F)ccc12 (configuration not stated) | -82.12 |
| CCN1CCC2(C=C(C(=O)N(C)C)c3ccccc32)CC1.O=C(O)C(F)(F)F | -5.162 |
| Fc1ccc(CN2CCO[C@H]3[C@H](OCC4CCCC4)CC[C@@H]32)cc1.O=C(O)C(F)(F)F | -74.43 |
| Cc1occc1C(=O)NCC1OCCc2cn(C)nc21.O=C(O)C(F)(F)F (configuration not stated) | -17.21 |
| Cc1nnc(NC(=O)CN2CCOC(Cn3cccn3)C2)s1 (configuration not stated) | -152.2 |
| Cc1ncc(CNC(=O)CCc2ccccc2F)c(C2CCCN2C)n1 (configuration not stated) | -31.11 |
| O=c1[nH]c(NC2CCCC2)nc2nccc(-c3ccsc3)c12 | 67.56 |
| COCCCC1(C(=O)O)CCCN(C(=O)c2ccc(Cl)cc2F)C1 (configuration not stated) | -104.4 |
| Cc1ccc(N2C[C@H]3CCC[C@@H](CN(C)C)[C@H]3C2)nn1.O=C(O)C(F)(F)F | -59.72 |
| c1ccc(CCCN2CCOC(Cn3cccn3)C2)cc1 (configuration not stated) | -23.01 |
| CN1CCC(N(C)C[C@H]2CC[C@@H](Cc3cccc(CO)c3)O2)CC1 | -136 |
| COc1cccc(N2CCC(N3CCOC(C(F)(F)F)C3)CC2)c1 (configuration not stated) | -105.8 |
| CCCN1C(=O)CC(N2CCN(c3ccc(F)cc3)CC2)C1=O (configuration not stated) | -22.99 |
| N#CCCN(C(=O)CN1CCCC1c1ccccc1Cl)c1ccccc1 (configuration not stated) | 38.72 |
| CCNC(=O)C1CCCN(C(=O)Nc2ccc3c(c2)CCCN3C)C1 (configuration not stated) | 9.496 |
| CC(C)(C)NC(=O)C1CCCCN1Cc1nccn1CC(F)(F)F (configuration not stated) | -48.44 |
| c1ccc2sc(N3CCN(c4ncnc5c4CCC5)CC3)nc2c1 | -56.68 |
| c1ccc(CN2CCCC2)c(CNc2cncc3nnnn23)c1 | 60.42 |
| CN(Cc1nnc(C2CCC2)o1)C(C(N)=O)c1cccc(F)c1 (configuration not stated) | -103 |
| CCc1cc(N2CCC(NCCc3ccccc3F)CC2)nc(C)n1 | -10.81 |

| Structure (SMILES) | Percent Effect [%] |
| --- | --- |
| Cn1cc(CN2CCC(CCC(=O)NCc3ccc(F)cc3)CC2)cn1 | -110.1 |
| Cc1cc(-n2cccn2)ccc1CN1CCC(O)(CN2CCCCC2)C1 (configuration not stated) | 60.7 |
| CN1CC[C@H](N(Cc2ccccc2)Cc2ccccc2)C[C@H](O)C1 | 71.85 |
| O=C(c1scc2c1OCCO2)N1CCOC(CCc2ccccc2)C1 (configuration not stated) | 88.31 |
| c1ccc2sc(N3CCC4(CCCN4Cc4ncc[nH]4)CC3)nc2c1 | 19.28 |
| CN(CCO)C[C@@H]1CN(C(=O)c2c(F)cccc2Cl)C[C@@H]1CO | -48.12 |
| Cc1cc(C)n(C2CN(CC(=O)N(C)Cc3ccc(C)o3)C2)n1 | -1.347 |
| O=S(=O)(Cc1ccccc1Cl)NCCCN1CCCC1 | 78.29 |
| CC(C)(C)c1ncc(CNCC2CCCn3ccnc32)s1 (configuration not stated) | 11.38 |
| CS(=O)(=O)c1ccc(CNC(=O)NCc2cc[nH]n2)cc1 | -45.13 |
| CN1CCN(c2ccc(Br)cc2NC(=O)c2ccco2)CC1 | 52.34 |
| CCN(CC)S(=O)(=O)c1ccc2c(c1)N(Cc1ccncc1)C(=O)CS2 | -124.7 |
| Cc1cccc(NC(=O)c2ccc(OCc3nnnn3C)cc2)n1 | -114.2 |
| Fc1cnc(N2CC[C@@H](N3CCOCC3)[C@@H]2Cc2ccccc2)nc1 | -55.08 |
| CCN(Cc1ccncc1)C(=O)CCn1c(C)cc2ccccc21 | 55.24 |
| O=C(O)C(F)(F)F.O=C(O)C(F)(F)F.c1cncc(C2COC3(CCN(Cc4ccsc4)CC3)C2)c1 (configuration not stated) | 12.38 |
| Cn1cc(CN2CCc3ccc(=O)n(Cc4ccncc4)c3CC2)cn1.O=C(O)C(F)(F)F.O=C(O)C(F)(F)F | -100.7 |
| Cc1cc(CN2CCC(c3nccn3C(C)C)CC2)ccc1F | 18.24 |
| COc1cc(N2C[C@H]3CCC[C@@H](CN(C)C4CC4)[C@H]3C2)ncn1.O=C(O)C(F)(F)F | -80.87 |
| COCC(=O)NC1CC2(CCN(CCN(C)C)CC2)c2ccccc21 (configuration not stated) | -44.07 |
| CC(C)(C)c1cn2c(n1)C(CNCc1ccccn1)CCC2 (configuration not stated) | 92.56 |
